Reference: PubChem BioAssay (EPA / NIEHS)
Records with an inconclusive call do not appear. Active and inactive are the calls of the source. The calls were made as follows, unless noted: active = hit-call score of the fitted dose curve at least 0.9, where 1 is the maximum; inactive = score below 0.9.

Key:
[1] = molecular target: human Vitamin D Receptor (VDR), VDR (gene 7421) (UniProt P11473); experiment: ATG_VDR_TRANS: Attagene TRANS-FACTORIAL HepG2 Assay for human Vitamin D Receptor (VDR) (AID 2283022; active = hit-call score of the fitted dose curve at least 0.9, where 1 is the maximum)
human Vitamin D Receptor (VDR), VDR (gene 7421), sequence (P11473 whole entry, looked up, the tested form may be a part): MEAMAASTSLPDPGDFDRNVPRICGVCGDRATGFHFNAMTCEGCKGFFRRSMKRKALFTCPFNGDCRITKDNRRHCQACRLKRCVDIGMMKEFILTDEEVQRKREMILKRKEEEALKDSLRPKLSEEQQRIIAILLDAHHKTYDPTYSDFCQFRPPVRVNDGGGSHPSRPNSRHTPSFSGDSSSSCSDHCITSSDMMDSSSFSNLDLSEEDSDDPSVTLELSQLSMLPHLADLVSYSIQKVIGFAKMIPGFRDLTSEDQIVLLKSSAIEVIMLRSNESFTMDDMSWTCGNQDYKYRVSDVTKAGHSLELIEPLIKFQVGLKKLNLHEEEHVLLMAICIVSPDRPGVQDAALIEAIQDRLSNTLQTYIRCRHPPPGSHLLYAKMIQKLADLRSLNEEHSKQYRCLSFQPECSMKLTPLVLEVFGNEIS
Method in brief: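 HepG2 cells were transiently transfected with multiple GAL4-UAS reporter units, so signal reflects exogenous chimeric receptor-Gal4 activity. After 24 h compound exposure, reporter mRNA was measured by RT-PCR, fluorescent labelling and capillary electrophoresis, fitted for gain of signal versus DMSO.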

[2] = BSK_3C_SRB: Viability Assessment in the BioMAP Diversity Plus: 3C Assay (AID 2283023); settings: primary human endothelial cells (HUVEC);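 also: fitted both ways against DMSO so a hit may be signal rise or drop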
Method in brief: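 Primary human umbilical vein endothelial cells in the 3C system were read 24 h after compound dosing. Total protein was stained with 0.1% sulforhodamine B after 10% TCA fixation and read at 560 nm, with bidirectional fitting against DMSO as baseline.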

[3] = read-out: Matrix Metallopeptidase 1 (MMP1), MMP1 (gene 4312); experiment: BSK_BE3C_MMP1: BioMAP Diversity Plus: BE3C Assay for Matrix Metallopeptidase 1 (MMP1) Biomarker Activity (AID 2283024); settings: primary human bronchial epithelial cells; actives raise or lower the signal
Method in brief: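 Human primary bronchial epithelial cells (BE3C system) dosed for 24 h; MMP-1 quantified by ELISA. Bidirectional fit against DMSO; cytotoxicity tracked in parallel cultures by SRB total-protein staining.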

[4] = BSK_3C_Vis: BioMAP Diversity Plus: 3C Assay for Morphology Visualization (AID 2283025); settings: primary human endothelial cells (HUVEC);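 also: fitted both ways so gain or loss versus DMSO counts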;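 as to AC50: light microscopy image of cell morphology used as background control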
Method in brief: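 Human umbilical vein endothelial cell morphology was inspected by light microscopy 24 h after chemical dosing; scored bidirectionally relative to DMSO.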

[5] = read-out: Pselectin, SELP (gene 6403); experiment: BSK_4H_Pselectin: BioMAP Diversity Plus: 4H Assay for Pselectin Biomarker Activity (AID 2283026); settings: primary human endothelial cells (HUVEC); actives raise or lower the signal
Method in brief: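 Primary human umbilical vein endothelial cells were treated 24 h, and cell-surface P-selectin was then quantified by ELISA. Bidirectional fit versus DMSO; cytotoxicity checked in parallel cultures by SRB total-protein staining.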

[6] = BSK_BE3C_SRB: Viability Assessment in the BioMAP Diversity Plus: BE3C Assay (AID 2283028); settings: primary human bronchial epithelial cells
Method in brief: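 Human primary bronchial epithelial cells were exposed to test chemicals for 24 h. Total protein in parallel cultures was then measured by staining with 0.1% sulforhodamine B after 10% TCA fixation, with absorbance read at 560 nm. Activity was fitted bidirectionally against DMSO.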

[7] = read-out: Thrombomodulin, THBD (gene 7056); experiment: BSK_3C_Thrombomodulin: BioMAP Diversity Plus: 3C Assay for Thrombomodulin Biomarker Activity (AID 2283029); settings: primary human endothelial cells (HUVEC); actives raise or lower the signal
Method in brief: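 Human umbilical vein endothelial cells were exposed to chemicals for 24 h; cell-surface thrombomodulin quantified by ELISA, with bidirectional fitting against DMSO baseline.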

[8] = read-out: Urokinase-type plasminogen activator receptor (uPAR), PLAUR (gene 5329); experiment: BSK_4H_uPAR: BioMAP Diversity Plus: 4H Assay for Urokinase-type plasminogen activator receptor (uPAR) Biomarker Activity (AID 2283030); settings: primary human endothelial cells (HUVEC); actives raise or lower the signal
Method in brief: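 Primary human umbilical vein endothelial cells were exposed to chemical for 24 h before cell-surface uPAR was quantified by ELISA. Activity was fitted bidirectionally against the DMSO negative control baseline.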

[9] = read-out: Vascular endothelial growth factor receptor 2 (Homo sapiens) (UniProt P35968); experiment: BSK_4H_VEGFRII: BioMAP Diversity Plus: 4H Assay for Vascular endothelial growth factor receptor 2 (VEGFR2) Biomarker Activity (AID 2283031); settings: primary human endothelial cells (HUVEC); actives raise or lower the signal
Method in brief: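 Primary human umbilical vein endothelial cells in the BioMAP 4H system were dosed with test chemical, and 24 h later VEGFRII was measured by ELISA. Activity was fitted bidirectionally against DMSO as negative control and baseline.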

[10] = read-out: Human Leukocyte Antigen - DR isotype (HLADR), HLA-DRA (gene 3122); experiment: BSK_BE3C_HLADR: BioMAP Diversity Plus: BE3C Assay for Human Leukocyte Antigen - DR isotype (HLADR) Biomarker Activity (AID 2283032); settings: primary human bronchial epithelial cells; actives raise or lower the signal
Method in brief: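 Human primary bronchial epithelial cells (BE3C system) exposed to compound for 24 hours; cell-surface HLA-DR measured by ELISA, fitted bidirectionally relative to DMSO. Total protein by SRB in parallel cultures tracked cytotoxicity.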

[11] = read-out: Vascular cell adhesion molecule 1 (VCAM1), VCAM1 (gene 7412); experiment: BSK_4H_VCAM1: BioMAP Diversity Plus: 4H Assay for Vascular cell adhesion molecule 1 (VCAM1) Biomarker Activity (AID 2283033); settings: primary human endothelial cells (HUVEC); actives raise or lower the signal
Method in brief: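 Primary human umbilical vein endothelial cells, 4H stimulation system, treated for 24 h; cell-surface VCAM-1 quantified by ELISA. Bidirectional fitting against DMSO; cytotoxicity tracked by SRB total-protein staining in parallel cultures.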

[12] = read-out: Interferon-gamma inducible Protein 10 (IP10), CXCL10 (gene 3627); experiment: BSK_BE3C_IP10: BioMAP Diversity Plus: BE3C Assay for Interferon-gamma inducible Protein 10 (IP10) Biomarker Activity (AID 2283034); settings: primary human bronchial epithelial cells; actives raise or lower the signal
Method in brief: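 Primary human bronchial epithelial cells, with IP-10 measured by ELISA 24 hours after chemical dosing. Bidirectional fit against DMSO; cytotoxicity checked by SRB total protein staining in parallel cultures.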

[13] = read-out: Monokine induced gamma interferon (MIG), CXCL9 (gene 4283); experiment: BSK_BE3C_MIG: BioMAP Diversity Plus: BE3C Assay for Monokine induced gamma interferon (MIG) Biomarker Activity (AID 2283035); settings: primary human bronchial epithelial cells; actives raise or lower the signal;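 also: MIG protein measured by ELISA in BE3C cultures after 24 h of dosing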
Method in brief: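 ELISA read-out of MIG in human lung bronchial epithelial primary cultures, 24 h post-dosing. Bidirectional curve fit vs DMSO baseline.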

[14] = read-out: Plasminogen activator inhibitor-1 (PAI1), SERPINE1 (gene 5054); experiment: BSK_BE3C_PAI1: BioMAP Diversity Plus: BE3C Assay for Plasminogen activator inhibitor-1 (PAI1) Biomarker Activity (AID 2283037); settings: primary human bronchial epithelial cells; actives raise or lower the signal
Method in brief: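 Primary human bronchial epithelial cells (BE3C system) exposed 24 h; PAI-1 quantified by ELISA. Parallel sulforhodamine B staining of total protein flags cytotoxicity. Bidirectional fit versus DMSO.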

[15] = read-out: urokinase plasminogen activator (uPA), PLAU (gene 5328); experiment: BSK_BE3C_uPA: BioMAP Diversity Plus: BE3C Assay for urokinase plasminogen activator (uPA) Biomarker Activity (AID 2283038); settings: primary human bronchial epithelial cells; actives raise or lower the signal;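 also: uPA protein level quantified by ELISA in cell cultures; uPA read one day after compound addition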
Method in brief: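 Human primary bronchial epithelial cells were exposed to chemical for 24 h, then uPA levels were measured by ELISA. Responses were fitted bidirectionally against DMSO as negative control and baseline. Parallel SRB staining of total protein gauged overt cytotoxicity.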

[16] = read-out: Urokinase-type plasminogen activator receptor (uPAR), PLAUR (gene 5329); experiment: BSK_BE3C_uPAR: BioMAP Diversity Plus: BE3C Assay for Urokinase-type plasminogen activator receptor (uPAR) Biomarker Activity (AID 2283039); settings: primary human bronchial epithelial cells; actives raise or lower the signal;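 also: cells exposed to compound for one day before measurement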
Method in brief: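 Primary human bronchial epithelial cells dosed for 24 h; uPAR quantified by ELISA with bidirectional fitting against DMSO. Overt cytotoxicity assessed in parallel cultures by SRB total-protein staining (0.1% SRB, 560 nm).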

[17] = read-out: Interleukin-6 (IL6), IL6 (gene 3569); experiment: BSK_CASM3C_IL6: BioMAP Diversity Plus: CASM3C Assay for Interleukin-6 (IL6) Biomarker Activity for (AID 2283040); settings: primary human coronary artery smooth muscle cells; actives raise or lower the signal
[18] = read-out: Tissue plasminogen activator (tPA), PLAT (gene 5327); experiment: BSK_BE3C_tPA: BioMAP Diversity Plus: BE3C Assay for Tissue plasminogen activator (tPA) Biomarker Activity (AID 2283041); settings: primary human bronchial epithelial cells; actives raise or lower the signal
Method in brief: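 Primary human bronchial epithelial cells in the BE3C system, exposed to compound for 24 h. tPA was quantified by ELISA; DMSO served as baseline, with gain or loss of signal fitted. Cytotoxicity checked in parallel cultures by SRB total-protein staining.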

[19] = read-out: Transforming growth factor beta 1 (TGFb1), TGFB1 (gene 7040); experiment: BSK_BE3C_TGFb1: BioMAP Diversity Plus: BE3C Assay for Transforming growth factor beta 1 (TGFb1) Biomarker Activity (AID 2283036); settings: primary human bronchial epithelial cells; actives raise or lower the signal
Method in brief: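 Primary human bronchial epithelial cells dosed with chemical; TGF-b1 measured by ELISA 24 h after dosing. Bidirectional curve fitting against DMSO negative control; SRB total-protein staining in parallel cultures gauged cytotoxicity.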

[20] = BSK_4H_SRB: Viability Assessment in the BioMAP Diversity Plus: 4H Assay (AID 2283027); settings: primary human endothelial cells (HUVEC);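 as to AC50: curves fitted both ways versus DMSO so AC50 may be loss or gain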
Method in brief: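 Human umbilical vein endothelial cells were dosed with chemical and, after 24 h, fixed with 10% TCA, stained with 0.1% sulforhodamine B, and read at 560 nm to give total protein as a cytotoxicity measure. Bidirectional fitting relative to DMSO control.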

Measured: AC50

CC1(C)NC(=O)NC1=O
not listed: [19] | [20]
inactive: all other assays above

Cc1ccc(C)c(O)c1C
not listed: [20]
inactive: all other assays above

CCOc1ccc2c(c1)C(C)=CC(C)(C)N2
active: [1] 150 µM
not listed: [16]
inactive: all other assays above

COc1ccc(S(=O)(=O)N2C(=O)[C@@](c3ccccc3OC)(N3C[C@H](O)C[C@H]3C(=O)N(C)C)c3cc(Cl)ccc32)c(OC)c1
active: [2] 27 µM | [4] 39 µM | [20] 29.3 µM | [8] 8.31 µM
not listed: [16] | [19]
inactive: all other assays above

Cc1cc(NC(=O)C(=O)O)cc(C)c1Oc1ccc(O)c2c1CCC2
not listed: [16] | [19]
inactive: all other assays above

Cc1cc(=O)[nH]c(=S)[nH]1
not listed: [16] | [19]
inactive: all other assays above

Cc1ccc(Cl)cc1
not listed: [19]
inactive: all other assays above

Nc1ccccc1N
active: [11] 4.07 µM
not listed: [20]
inactive: all other assays above

Cc1oc(-c2ccccc2)nc1CCOc1cccc2c1ccn2CCC(=O)O
active: [10] 20.7 µM | [12] 26 µM | [18] 20 µM
not listed: [16] | [19]
inactive: all other assays above

CNCc1cc(F)ccc1Oc1ccc(Cl)c(Cl)c1
active: [2] 27.6 µM | [5] 26 µM | [20] 26.1 µM | [8] 26.9 µM | [10] 27.9 µM
not listed: [16]
inactive: all other assays above

CCCCCC(=O)O
inactive: all assays above

CC1=C(/C=C/C(C)=C/C=C/C(C)=C/CO)C(C)(C)CCC1
active: [10] 18 µM | [11] 31.1 µM
not listed: [20]
inactive: all other assays above

COc1cc(/C=C/C(=O)CC(=O)/C=C/c2ccc(O)c(OC)c2)ccc1O
inactive: [1]

CCCCCCC(=O)OCC
not listed: [16]
inactive: all other assays above
